This is a sample that favours compounds with a hit; in the whole collection about 4.2% have one here.
PLK1 PBD inh: PLK1 (human) polo-box domain binding inhibition; Plk1 PBD binding of FITC phosphopeptide, fluorescence polarization; Potency, µM, without a hit: max response, negative = inhibition, most hits filed as inhibitors; 360,000 compounds, 2.8% hits; AID 720504; note: series mostly up to about 57 µM; nearly all actives have a fitted effect of over 65% in size
ALOX12 inh: blocks human arachidonate 12S-lipoxygenase. P18054. purified 12hLO, xylenol orange hydroperoxide absorbance. Potency, µM (highest dose often 108 µM), for the others: top-dose activity change, negative = inhibition, most hits filed as inhibitors. 580,000 compounds, 1.1% hits
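Hydroperoxide product was detected by ferrous iron/xylenol orange as the 573 to 405 nm absorbance ratio. Arachidonic acid at 40 uM (final) was turned over for 30 min at room temperature by 150 nM human 12hLO, pH 7.0 Hepes buffer, after 15 min compound preincubation.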
Sfp PPTase inh: blocks B. subtilis Sfp PPTase activity. Q9F4F7. Potency, µM, inactives show largest response in the series, negative = inhibition, most hits filed as inhibitors. 310,000 compounds, 3.5% hits. Biochemical Sfp PPTase activity, qHTS. AID 1490;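 note: the enzyme is Sfp with the accession as filed and its product quenches rhodamine fluorescence; 0% = enzyme reaction without inhibitor and -100% = no enzyme wells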
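Step 1, compound plus 15 nM Sfp-PPTase, 15 min, room temperature. Step 2, add rhodamine-CoA (5 uM) and BHQ-2-YbbR (12.5 uM). Step 3, read 525/598 nm fluorescence at 0 and 30 min.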
VDR inh: blocks the human vitamin D receptor; P11473; VDR-SRC2-3 peptide fluorescence polarization, 2 h; Potency, µM, without a hit: max response, negative = inhibition, most hits filed as inhibitors; 400,000 compounds, 0.93% hits
Target sequence (P11473 whole entry, looked up): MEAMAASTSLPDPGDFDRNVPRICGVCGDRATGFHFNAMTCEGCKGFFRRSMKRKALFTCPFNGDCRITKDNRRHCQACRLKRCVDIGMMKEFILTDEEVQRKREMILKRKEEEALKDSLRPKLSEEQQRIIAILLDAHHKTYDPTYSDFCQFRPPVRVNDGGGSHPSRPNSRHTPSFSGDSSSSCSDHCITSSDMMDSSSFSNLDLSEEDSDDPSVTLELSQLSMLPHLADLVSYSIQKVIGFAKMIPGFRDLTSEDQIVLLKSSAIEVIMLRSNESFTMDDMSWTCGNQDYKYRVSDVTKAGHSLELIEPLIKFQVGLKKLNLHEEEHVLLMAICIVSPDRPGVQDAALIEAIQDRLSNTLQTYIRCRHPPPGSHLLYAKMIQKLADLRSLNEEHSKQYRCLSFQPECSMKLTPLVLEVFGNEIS
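Inhibition of the VDR/SRC2-3 peptide interaction is quantified by fluorescence polarization. Compounds (23 nl, pintool) incubate with the reagents for 2 hours at ambient room temperature.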
Numbers without * were called inactive; ? = inconclusive; . = no result given; ! = repeats disagree; [ ] = dose if it differs, or a comment. Calls come from the whole dose curve; as a rule, active = well fitted curve in the direction sought with a large enough effect; inconclusive = small, poorly fitted or top-dose-only effect, or another doubt; inactive = no such curve, though single readings can be large; an effect the other way counts as inactive or inconclusive. Unless noted, % is set by controls: 0 for no effect and ±100 for the full control effect; potency is the fitted concentration of half-maximal effect.

SMILES	PLK1 PBD inh	ALOX12 inh	Sfp PPTase inh	VDR inh
O=c1c(-c2ccc(Br)cc2)[n+]([O-])c2ccccc2n1OCc1ccccn1	23.8µM*	-15.6%	-0.4%	-17.4%
Cc1ccc(CNC(=O)C2c3ccccc3C(=O)N3CCc4ccccc4C23)o1 (stereo not given)	-16.3%	9.4%	14.1µM*	?
O=c1[nH][nH]c(=S)n1C1CCCCC1	2.99µM*	.	2.82µM*	35.5µM*
CCOC(=O)C1=C(C)N=c2s/c(=C/c3ccc(OCC(=O)O)cc3)c(=O)n2C1c1ccc(SC)cc1 (stereo not given)	.	.	-10.0%	.
Cc1ccc(-c2nc(NC(=O)CSc3nnc4scc(-c5ccccc5)n34)ns2)cc1	?	297.5%	35.5µM*	-13.7%
COc1ccc(-n2nc(C3CCN([S+](=O)([O-])c4cccc(C(F)(F)F)c4)CC3)[nH]c2=O)cc1	.	57.6%	.	.
CCOC(=O)NC1(NCC(C)C)Oc2ccccc2O1	-4.8%	?	79.4µM*	-8.3%
Cc1cc(C(=O)COC(=O)c2ccc(NC(=O)CC#N)cc2)c(C)n1CCc1ccc(F)cc1	2.5%	16.4%	.	-0.7%
COc1ccccc1Nc1nc(-c2ccc3c(c2)CCC(=O)N3)cs1	.	10µM*	.	.
CC(CN1CCCC1)CN(C)c1nc(CCN)nc2ccccc12 (stereo not given)	.	36.5%	.	.
O=C(NC1CCN(c2cc(C(F)(F)F)ncn2)CC1)c1ccccc1	.	44.7µM*	.	.
O=C(O)C1=C[C@@H](c2ccc(Br)cc2)C[C@@H](OCCCCO)O1	-0.6%	?	.	-12.0%
O=C(NC1CCN(c2cc(-c3ccc(F)cc3)[nH]n2)C1)c1cc(F)ccc1Cl (stereo not given)	.	55.5%	.	.
CC1(C(=O)NS(=O)(=O)c2cccc(Cl)c2)CCN1C(=O)Cc1ccccc1 (stereo not given)	3.7%	?	.	.
Cc1ccc(C(O)(COC(=O)C(C)C)COC(=O)C(C)C)c(O)c1	-9.7%	-14.7%	79.4µM*	-17.3%
Cc1ccc(NC(=O)CCNC(=O)N2CC(=O)Nc3ccccc32)cc1Cl	2.0%	-8.7%	.	.
COc1cc(/C=C/C(=O)OCC(=O)c2ccc3c(c2)NC(=O)CO3)ccc1OC(F)F	18.9µM*	-12.3%	.	?
Nc1nc(O)c(Sc2ccccc2[N+](=O)[O-])c(=O)[nH]1	11.9µM*	?	-6.8%	-10.3%
N#Cc1cnc2c(-c3ccccc3)c(-c3ccccc3)nn2c1N	18.9µM*	-0.2%	14.7%	?
CN(C)S(=O)(=O)c1ccc(Cl)c(NC(=O)COC(=O)c2ccc3c(c2)NC(=O)CS3)c1	?	6.1%	25.1µM*	-22.5%
COc1ccc(C)cc1Nc1n[n+](-c2ccccc2)c(-c2ccc(OC)c(OC)c2OC)s1	-13.0%	?	-28.4%	-5.3%
CCOc1cccc(-c2c(C(=O)N/N=C/c3ccoc3)nnn2-c2nonc2N)c1	29.9µM*	-1.3%	13.2%	?
O=C1CC(c2ccccc2)CN1S(=O)(=O)c1ccccc1 (stereo not given)	-9.4%	411.0%	12.3%	-2.7%
Cc1ccc2c(c1)Cc1c(nc(-c3ccc(Cl)cc3)nc1SCC(=O)N1CCCCC1)O2	.	-18.9%	.	11.2%
COc1ccc(NC2CCCN(C(=O)C(=O)CC(C)C)C2)cc1OC (stereo not given)	.	-9.5%	.	.
SMILES	PLK1 PBD inh	ALOX12 inh	Sfp PPTase inh	VDR inh
Clc1ccc(CN2CCN(/N=C/c3ccco3)CC2)cc1	-1.4%	6.6%	3.3%	-18.2%
O=c1oc(-c2ccccc2)cc(Cl)c1Cl	10.6µM*	-15.8%	2.6%	-23.2%
O=C(NC(=S)NNS(=O)(=O)c1ccccc1)c1cccnc1	?	2.6%	4.8%	19.8%
c1csc(CNc2ncncc2-c2ccoc2)c1	.	-8.5%	7.8%	50.1µM*
Cc1ccc(NC(=O)CC(C)S(=O)(=O)c2ccc3c(c2)NC(=O)CO3)cc1Cl (stereo not given)	.	?	.	8.0%
O=C(Cc1ccccc1)Nc1nc(=O)c2ccccc2s1	-21.1%	0.0%	?	-6.4%
COc1cc(C2SC[C@H]3C(=O)N(c4ccccc4)C(=O)N23)cc(OC)c1OC (stereo not given in full)	.	-2.7%	.	-6.5%
O=C(CNC(=O)c1ccco1)Nc1ccc(OC(F)F)cc1	1.9%	0.0%	12.3%	30.8%
OCC1OC(Oc2cccc3ccccc23)C(O)C(O)C1O (stereo not given)	-1.1%	0.0%	10.8%	3.5%
O=C(O)/C=C\C(=O)NCc1cccnc1	-2.8%	47.8%	-14.4%	-11.6%
O=C1NC(=S)/C(=C\c2ccc(-c3ccccc3Cl)o2)S1	13.4µM*	35.5µM*	50.1µM*	-19.9%
C[C@@H]1CN([C@@H](C)CO)C(=O)CCCn2cc(nn2)CO[C@H]1CN(C)C(=O)c1ccccc1	.	22.1%	.	.
NC(=S)Nc1ccc2cn[nH]c2c1	1.2%	-0.9%	-20.2%	-3.1%
COC(=O)[C@@H]1Cc2nc[nH]c2CN1Cc1ccc([N+](=O)[O-])cc1	.	10µM*	.	.
O=C(CCC(=O)N1CCN(c2ccc(F)cc2)CC1)N1CCN(c2ccc(F)cc2)CC1	4.8%	1.78µM*	4.7%	5.2%
C#CCOCCOCCOCCNc1nc(N2CCN(C(=O)[C@H](Cc3cc4ccccc4[nH]3)n3cc([C@@H](N)Cc4ccc(O)cc4)nn3)CC2)nc(N2CCN(C(=O)[C@H](Cc3cc4ccccc4[nH]3)n3cc([C@@H](N)CC(C)C)nn3)CC2)n1	-9.5%	.	56.2µM*	38.2%
Cc1ccc(S(=O)(=O)CCC(=O)Nc2cccc(C)c2)cc1	-0.6%	-7.8%	0.0%	-12.6%
COc1ccc(CN2CCN(C(=O)c3ccccc3F)CC2)c(OC)c1OC	1.9%	0.0%	.	4.2%
CC(=O)C1C(=O)c2c(cccc2[N+](=O)[O-])C1=Nc1cccc(Cl)c1 (stereo not given)	-10.4%	14.2%	56.2µM*	9.0%
O=C(CC(=O)NCc1ccc(Cl)cc1)NCc1ccc(Cl)cc1	2.7%	-13.4%	10.4%	-3.6%
S=C(NCc1ccc(Cl)cc1Cl)NC1CCCCC1	-11.6%	39.8µM*	-6.1%	-10.1%
CC1=Nc2cc(C(=O)O)ccc2Sc2ccc(Br)cc21	?	44.7µM*	19.5%	-1.7%
CCNc1ccc(Br)cc(C(=O)/C=C/c2ccccc2Cl)c1=O	?	8.91µM*	.	28.2µM*
COCCCNC(=O)C(C)N1c2cccc3cccc(c23)S1(=O)=O (stereo not given)	10.6µM*	0.9%	9.3%	70.8µM*
Cc1ccn2c(-c3csc(NCc4ccccc4)n3)c(C)nc2c1	-10.3%	11.2µM*	?	-8.5%
SMILES	PLK1 PBD inh	ALOX12 inh	Sfp PPTase inh	VDR inh
Cc1ccc(C(=O)NCc2nnc3cc(-c4nc(C5CC5)no4)ccn23)cc1F	.	-5.5%	.	.
CC(C)(C#N)NC(=O)C(=O)c1c(-c2ccccc2)cc2ccccn12	-3.1%	-29.3%	4.0%	5.8%
O=[N+]([O-])c1cccc(N=Nc2ccc(O)cc2O)c1	-6.5%	20µM*	.	-2.4%
CN1CCC(N(C)CC(=O)Nc2ccc3c(c2)OC(F)(F)O3)CC1	-1.2%	?	50.1µM*	8.9%
CC(=O)Nc1sc2c(c1C(c1cccs1)N1CCOCC1)CCCC2 (stereo not given)	-20.5%	-10.1%	5.1%	-25.6%
Oc1ccc(-c2cn3c(n2)SCC3)cc1O	23.8µM*	?	17.8µM*	-14.2%
COc1ccc(Br)cc1C[N+]1(C)CCCCC1	.	15.8µM*	.	.
CC(C)(C)NC(=O)C(c1ccncc1)N(Cc1ccco1)C(=O)c1ccc(-c2ccccc2)[nH]1 (stereo not given)	-20.5%	?	-90.1%	70.8µM*
CC(=O)/C=C1/C(=O)Nc2ccccc21	21.2µM*	?	50.1µM*	44.7µM*
NC(Cc1ccc(O)c([N+](=O)[O-])c1)C(=O)O (stereo not given)	-4.8%	-15.5%	?	-10.6%

Screens from PubChem.
